Reference: PubChem BioAssay (Tox21)
Inconclusive results are not listed. Activity calls are given as the source filed them. Unless noted, calls follow the shape of the dose curve; as a rule, active = well fitted curve in the direction sought with a large enough effect in the repeat runs; inconclusive = weak or mixed curves; inactive = no such curve, though single readings can be large; an effect the other way counts as inactive or inconclusive.

Key:
[1] = qHTS assay for small molecules that induce genotoxicity in human embryonic kidney cells expressing luciferase-tagged ATAD5 (AID 651632); also: nearly all actives have a fitted effect of over 15% in size; also: potency is read from the fitted curve at half-maximal effect
How it was run: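 Luminescence read-out: after 16 hr compound exposure at 37C, ATAD5-luciferase HEK293T cells received Amplite, 30 min RT, then CCD imaging. A rise in signal marks genotoxic stress.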

[2] = qHTS assay for small molecule agonists of the p53 signaling pathway - cell viability (AID 651633; calls by dose curve; also: series mostly up to about 83 µM; nearly all actives have a fitted effect of over 30% in size)
How it was run: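 p53RE-bla cells were treated with compound for 16 hours at 37 C. Cytotoxicity was then measured as CellTiter-Glo luminescence after 30 min at room temperature.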

[3] = qHTS assay for small molecules that induce genotoxicity in human embryonic kidney cells expressing luciferase-tagged ATAD5 - cell viability (AID 651634; calls by dose curve; also: nearly all actives have a fitted effect of over 25% in size)
How it was run: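 HEK293T ATAD5-luc cells, 2,000/well; compound 15.5 hr, 37C/5% CO2; CellTiter-Fluor 30 min, 37C; fluorescence read.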

[4] = qHTS assay for small molecule disruptors of the mitochondrial membrane potential - cell viability (AID 720634; calls by dose curve;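 also: human HepG2 liver cancer cells; series mostly up to about 83 µM; nearly all actives have a fitted effect of over 20% in size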)
How it was run: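 Luminescence from CellTiter-Glo (ATP content) gave viability in HepG2 cells, read in the same wells as the MMP dye assay after 1 hr compound exposure at 37 C.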

[5] = qHTS assay for small molecule disruptors of the mitochondrial membrane potential (AID 720635)
How it was run: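 HepG2 cells exposed to compound 1 hr at 37C, then Mito-MPS dye 30 min. Ratio read of aggregate (540/590 nm) versus monomer (490/535 nm) fluorescence.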

[6] = qHTS assay to test for compound auto fluorescence at 590 nm (red) in HepG2 cells (AID 720674)
How it was run: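 HepG2 cells, 2,000 per well in MEM with 10% FBS, attached overnight at 37 C, then got 23 nL compound or DMSO. After 1 hr at 37 C, 5% CO2, red fluorescence was read at 540/590 nm against Rose Bengal sodium as reference.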

[7] = qHTS assay to test for compound auto fluorescence at 535 nm (green) in HepG2 cells (AID 720675)
[8] = qHTS assay to test for compound auto fluorescence at 460 nm (blue) in HEK293 cells (AID 720678)
How it was run: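 Blue read-out at excitation 405 nm and emission 460 nm follows overnight compound exposure of HEK293 cells at 37C in 5% CO2. Activity is given as auto fluorescence equivalency to triamterene.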

[9] = qHTS assay to test for compound auto fluorescence at 590 nm (red) in HEK293 cells (AID 720679)
How it was run: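 Red channel, Ex/Em 540/590nm; signal expressed as equivalency to Rose Bengal sodium. HEK293, 2,000 cells/well, 10% dialyzed FBS; 23 nL compound pinned after 4-5 hr attachment; overnight 37C/5% CO2 before reading.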

[10] = qHTS assay to test for compound auto fluorescence at 535 nm (green) in HEK293 cells (AID 720680)
[11] = qHTS assay to test for compound auto fluorescence at 460 nm (blue) in HEK293 cell free culture (AID 720681)
How it was run: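 Compounds were added to cell-free DMEM with 10% FBS and fluorescence read directly. The blue channel used 405 nm excitation and 460 nm emission, with triamterene as the reference fluorophore.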

[12] = qHTS assay to test for compound auto fluorescence at 535 nm (green) in HEK293 cell free culture (AID 720682)
How it was run: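 Read-out: 485/535 nm fluorescence intensity, calibrated against fluorescein. Medium only (DMEM + 10% FBS, no cells); test compound or DMSO vehicle added by pintool before plate reading.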

[13] = qHTS assay to test for compound auto fluorescence at 590 nm (red) in HEK293 cell free culture (AID 720683)
How it was run: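 Cell-free wells of DMEM with 10% FBS received compound, and intrinsic fluorescence was read at excitation/emission 540/590 nm. Values expressed as equivalence to Rose Bengal sodium.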

[14] = qHTS assay to test for compound auto fluorescence at 590 nm (red) in HepG2 cell free culture (AID 720684)
How it was run: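 Auto fluorescence equivalency versus Rose Bengal sodium, red channel Ex/Em 540/590 nm; compounds in cell-free MEM/10% FBS; DMSO vehicle control.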

[15] = qHTS assay to test for compound auto fluorescence at 460 nm (blue) in HepG2 cell free culture (AID 720685)
How it was run: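 Cell-free plates of MEM plus 10% FBS received 23 nL compound or DMSO vehicle; blue-channel (405/460 nm) intensity scored against triamterene as reference fluorophore.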

[16] = qHTS assay to test for compound auto fluorescence at 535 nm (green) in HepG2 cell free culture (AID 720686)
[17] = qHTS assay to test for compound auto fluorescence at 460 nm (blue) in HepG2 cells (AID 720687)
How it was run: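 HepG2 cells in MEM with 10% FBS, attached overnight at 37 C, were exposed to compound or DMSO for 1 hr at 37 C, 5% CO2. Blue fluorescence was read at 405/460 nm, with triamterene as reference fluorophore.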

[18] = target: Glucocorticoid receptor (Homo sapiens) (UniProt P04150); test: qHTS assay to identify small molecule agonists of the glucocorticoid receptor (GR) signaling pathway (AID 720691; active = well fitted activation curve with a large enough effect in the signal ratio in the repeat runs, not every such curve was filed as active; the % refers to the signal ratio)
Chain of Glucocorticoid receptor (Homo sapiens) (P04150 whole entry, looked up): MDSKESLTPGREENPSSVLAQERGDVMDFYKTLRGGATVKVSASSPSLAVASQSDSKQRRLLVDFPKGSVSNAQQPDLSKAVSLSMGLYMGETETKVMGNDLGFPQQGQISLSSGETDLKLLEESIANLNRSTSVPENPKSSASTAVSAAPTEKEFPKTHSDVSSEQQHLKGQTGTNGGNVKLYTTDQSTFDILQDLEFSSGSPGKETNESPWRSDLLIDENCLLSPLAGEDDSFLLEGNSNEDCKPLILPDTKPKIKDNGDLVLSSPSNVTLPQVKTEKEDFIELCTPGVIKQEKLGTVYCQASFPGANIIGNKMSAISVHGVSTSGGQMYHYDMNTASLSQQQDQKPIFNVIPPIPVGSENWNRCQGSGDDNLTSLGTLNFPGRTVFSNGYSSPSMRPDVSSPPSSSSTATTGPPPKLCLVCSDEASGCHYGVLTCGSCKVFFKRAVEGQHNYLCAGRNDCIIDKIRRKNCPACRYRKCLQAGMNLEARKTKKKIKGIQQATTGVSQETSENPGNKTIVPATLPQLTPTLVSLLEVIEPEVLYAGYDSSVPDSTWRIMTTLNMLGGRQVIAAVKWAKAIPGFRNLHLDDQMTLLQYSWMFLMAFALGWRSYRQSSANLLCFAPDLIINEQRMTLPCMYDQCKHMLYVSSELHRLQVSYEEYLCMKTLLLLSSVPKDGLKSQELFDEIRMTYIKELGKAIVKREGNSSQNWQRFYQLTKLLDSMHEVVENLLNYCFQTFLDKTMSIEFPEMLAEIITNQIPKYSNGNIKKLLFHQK
How it was run: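 HeLa GR-bla reporter line; cells pre-incubated 4 h, compound in DMSO 18 h at 37 C; LiveBLAzer B/G FRET substrate 2 h RT; fluorescence intensity read-out.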

[19] = qHTS assay for small molecule agonists of the p53 signaling pathway (AID 651631; calls by dose curve; also: nearly all actives have a fitted effect of over 15% in size)
How it was run: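 HCT-116 cells carrying a stable p53 response element–beta-lactamase reporter were plated, rested 5 h at 37 °C, then exposed to compound in DMSO for 16 h at 37 °C; reporter activity was read as FRET substrate fluorescence after 2 h at room temperature.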

[20] = target: Glucocorticoid receptor (Homo sapiens) (UniProt P04150); test: qHTS assay to identify small molecule antagonists of the glucocorticoid receptor (GR) signaling pathway (AID 720692; active = well fitted inhibition curve with a large enough effect in the signal ratio in the repeat runs, not every such curve was filed as active; the % refers to the signal ratio)
How it was run: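 Read-out: beta-lactamase FRET substrate fluorescence, 2 h at room temperature, in HeLa cells stably carrying a GRE-driven bla reporter. Compounds were co-incubated with 5 nM dexamethasone agonist (final) for 18 h at 37 C.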
% is scaled to controls: 0 for no effect and ±100 for the full control effect.

Cc1ccc(NC(N)=O)cc1
inactive: Potency [1] | outcome [2] | outcome [3] | outcome [4] | Potency [5] | outcome [6] | outcome [7] | outcome [8] | outcome [9] | outcome [10] | outcome [11] | outcome [12] | outcome [13] | outcome [14] | outcome [15] | outcome [16] | outcome [17] | Potency [18]

C[C@@H]1CC[C@@]2(OC1)O[C@H]1C[C@H]3[C@@H]4CC[C@H]5C[C@@H](O)CC[C@]5(C)[C@H]4CC(=O)[C@]3(C)[C@H]1[C@@H]2C
inactive: Potency [1] | outcome [2] | outcome [3] | outcome [4] | Potency [5] | fluorescence, relative to Rose Bengal [6] -1.11% [at 18.6 µM] | fluorescence, % of fluorescein control [7] -0.248% [at 18.6 µM] | fluorescence, % of triamterene [8] 0.0136% [at 18.6 µM] | fluorescence, % of fluorescein [10] -0.0442% [at 18.6 µM] | fluorescence, % of fluorescent control [11] 0.012% [at 18.6 µM] | activity change [12] -0.0372% [at 18.6 µM] | fluorescence, % of fluorescent control [13] 0.195% [at 18.6 µM] | fluorescence, % of Rose Bengal [14] 0.0999% [at 18.6 µM] | fluorescence, % of fluorescent control [15] 0.0653% [at 18.6 µM] | fluorescence, % of fluorescein control [16] 0.0232% [at 18.6 µM] | fluorescence, % of fluorescent control [17] -0.13% [at 18.6 µM]

CCCCCCCCS(=O)(=O)O
inactive: Potency [1] | outcome [2] | outcome [3] | outcome [4] | Potency [5] | outcome [6] | outcome [7] | outcome [8] | outcome [10] | outcome [11] | outcome [12] | outcome [13] | outcome [14] | outcome [15] | outcome [16] | outcome [17]

C/C(=N\O)c1ccc(OCC(=O)N2CCCCC2)cc1
inactive: outcome [2] | outcome [3] | outcome [4] | Potency [5] | outcome [6] | outcome [7] | outcome [8] | outcome [10] | outcome [11] | outcome [12] | outcome [13] | outcome [14] | outcome [15] | outcome [16] | outcome [17]
active: Potency [1] 23.7 µM

CC(C)C[P+](C)(CC(C)C)CC(C)C
inactive: Potency [19] | outcome [3] | outcome [4] | outcome [6] | outcome [7] | outcome [8] | outcome [10] | outcome [11] | outcome [12] | outcome [13] | outcome [14] | outcome [15] | outcome [16] | outcome [17] | Potency [18]

CC(C)OCCO
inactive: Potency [1] | outcome [2] | outcome [3] | outcome [4] | Potency [5] | outcome [6] | outcome [7] | outcome [8] | outcome [9] | outcome [10] | outcome [12] | outcome [13] | outcome [14] | outcome [15] | outcome [16] | outcome [17] | Potency [18] | outcome [20]

C[C@H]1COc2c(C3(N)CC3)c(F)cc3c(=O)c(C(=O)O)cn1c23
inactive: Potency [1] | outcome [2] | outcome [3] | outcome [4] | Potency [5] | outcome [6] | outcome [7] | outcome [8] | outcome [9] | outcome [10] | outcome [11] | outcome [12] | outcome [13] | outcome [14] | outcome [15] | outcome [16] | outcome [17] | Potency [18] | outcome [20]
